# Test results: PubChem BioAssay (NCATS)
# Values joined by “and” are separate entries in the source; they are usually repeats but may differ in a detail not shown here. Equal entries are not always repeated. Records with an inconclusive call do not appear. Unmarked numbers belong to inactive results. Active and inactive are the calls of the source. Calls come from the whole dose curve; as a rule, active = well fitted curve in the direction sought with a large enough effect; inconclusive = small, poorly fitted or top-dose-only effect, or another doubt; inactive = no such curve, though single readings can be large; an effect the other way counts as inactive or inconclusive.
# Tests used:
# [1] = Viability qHTS for spleen associated tyrosine kinase inhibitor (SYKi) naive MV4-11 cells (AID 1963823); note: nearly all actives have a fitted effect of over 40% in size
# In short: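 In this viability screen, compounds acted on SYK inhibitor naive MV4-11 cells for three days (72 hr, 37 C). Remaining viable cells were measured by CellTiter-Glo luminescence following a 10 min room-temperature development.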
# [2] = Viability qHTS for spleen associated tyrosine kinase inhibitor (SYKi) drug resistant MV4-11 cells (AID 1963824); note: nearly all actives have a fitted effect of over 35% in size
# In short: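 CellTiter-Glo luminescence, read 10 min after reagent addition, reports viability after a 72 hr compound exposure. Cells are an MV4-11 line made resistant to SYK inhibition, seeded at 500 per well onto compound-containing plates.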
# [3] = Quantitative highthroughput screen to assess conditional lethalithy of NOMO1 cells grown in RPMI1640 with untreated serum (RPMI+s) (AID 1963876); note: nearly all actives have a fitted effect of over 35% in size;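 for Viability: 100% = DMSO wells and 0% = empty wells without cells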
# In short: (§1)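 Each medium arm—HPLM with 10% dialyzed FBS, or RPMI1640 with 5 mM glucose and 10% untreated or dialyzed FBS—was screened against an 11-point, 3-fold compound titration for 48 h at 37 °C, with CellTiter-Glo luminescence as endpoint.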
# [4] = Quantitative highthroughput screen to assess conditional lethalithy of NOMO1 cells grown in RPMI1640 with dialyzed fetal bovine serum (RPMI+ds) (AID 1963877); note: nearly all actives have a fitted effect of over 30% in size
# In short: as §1
# [5] = Quantitative highthroughput screen to assess conditional lethalithy of NOMO1 cells grown in Human Plasma-Like Medium with dialyzed fetal bovine serum (HPLM+ds) (AID 1963878); note: nearly all actives have a fitted effect of over 35% in size
# In short: as §1
# [6] = Quantitative highthroughput screen to assess conditional lethalithy of P12 Ichikawa cells grown in Human Plasma-Like Medium with dialyzed fetal bovine serum (HPLM+ds) (AID 1963879); details: Potency: viability; note: nearly all actives have a fitted effect of over 35% in size
# In short: as §1
# [7] = Quantitative highthroughput screen to assess conditional lethalithy of P12 Ichikawa cells grown in RPMI1640 with dialyzed fetal bovine serum (RPMI+ds) (AID 1963880); details: Potency: P12-Ichikawa viability; note: nearly all actives have a fitted effect of over 35% in size
# In short: as §1
# [8] = Quantitative highthroughput screen to assess conditional lethalithy of P12 Ichikawa cells grown in RPMI1640 with untreated serum (RPMI+s) (AID 1963881); details: Potency: viability; note: nearly all actives have a fitted effect of over 35% in size
# In short: as §1
# [9] = Quantitative highthroughput screen to assess conditional lethalithy of SEM cells grown in Human Plasma-Like Medium with dialyzed fetal bovine serum (HPLM+ds) (AID 1963882); note: nearly all actives have a fitted effect of over 35% in size
# In short: as §1
# [10] = Quantitative highthroughput screen to assess conditional lethalithy of SEM cells grown in RPMI1640 with unreated serum (RPMI+s) (AID 1963883); note: nearly all actives have a fitted effect of over 35% in size
# In short: as §1
# [11] = Quantitative highthroughput screen to assess conditional lethalithy of SEM cells grown in RPMI1640 with dialyzed fetal bovine serum (RPMI+ds) (AID 1963884); note: nearly all actives have a fitted effect of over 35% in size
# In short: as §1
# Potency is the fitted concentration of half-maximal effect.
compound,measurement,setting,value
C#CCN(Cc1cc2c(=O)[nH]c(C)nc2cc1Br)c1ccc(C(=O)NCc2cccnc2)cc1,Potency,[1],inactive
same,Potency,[2],inactive
CC(CCC1C(C(=O)O)=CC(=O)CC1(C)C)O[C@@H]1O[C@H](CO)[C@@H](O)[C@H](O)[C@H]1O (some centres not stated),Potency,[1],inactive
same,Potency,[2],inactive
COc1ccc([C@H]2OC[C@H]3O[C@@H](O[C@H]4[C@@H]2NC[C@@H]4O)[C@H](O)[C@H]3O)cc1,Potency,[1],0.64 µM (active)
same,Potency,[2],0.404 µM (active)
O=C(O)c1ccc(OC2OC(CO)C(O)C(O)C2O)cc1 (configuration not stated),Potency,[1],inactive
same,Potency,[2],inactive
COc1c2c(c(C)c3c1C(=O)OC3)O[C@@]1(C)CC(O)C(C(C)(C)O)[C@](C)(CCC(=O)O)[C@H]1C2 (some centres not stated),Potency,[1],7.96 µM (active)
same,Potency,[2],7.09 µM (active)
COc1cc2c(cc1O)CC[C@H]1[C@@H]2CC[C@]2(C)[C@H](O)CC[C@@H]12,Potency,[1],0.58 µM (active)
same,Potency,[2],0.731 µM (active)
C=C1C[C@]23C[C@@]1(O)CC[C@H]2[C@@]12C=C[C@H](O)[C@@](C)(C(=O)O1)[C@H]2[C@@H]3C(=O)O,Potency,[1],inactive
same,Potency,[2],inactive
CC(C)[C@@H](c1ccc(C(F)(F)F)cc1CN(Cc1cc(C(F)(F)F)cc(C(F)(F)F)c1)c1nnn(C)n1)N1CCC(C(=O)O)CC1,Potency,[1],16.4 µM (active)
same,Potency,[2],20.6 µM (active)
C[C@@]12CC3(S(=O)(=O)O)OC(O1)[C@]1(COC(=O)c4ccccc4)[C@H]3C[C@]21O[C@@H]1O[C@H](CO)[C@@H](O)[C@H](O)[C@H]1O,Potency,[1],inactive
same,Potency,[2],inactive
C[C@@H]1O[C@@H](O[C@@H]2[C@@H](O)[C@H](O[C@H]3[C@H](O[C@H]4CC[C@@]5(C)C(CC[C@]6(C)C5CC=C5[C@@H]7CC(C)(C)CC[C@]7(C(=O)O[C@@H]7O[C@H](CO)[C@@H](O)[C@H](O)[C@H]7O[C@@H]7O[C@@H](C)[C@H](O[C@@H]8O[C@@H](C)[C@H](O)[C@@H](O)[C@H]8O)[C@@H](O)[C@H]7O)CC[C@]56C)[C@@]4(C)CO)O[C@H](C(=O)O)[C@@H](O)[C@@H]3O)O[C@H](CO)[C@H]2O)[C@H](O)[C@H](O)[C@H]1O (some centres not stated),viability (% of control),[1],94% [at 9.25 µM]
same,"viability, % of control",[2],108% [at 9.25 µM]
OC[C@H]1O[C@@H](OC(CCCCc2ccc(O)cc2)CCc2ccc(O)cc2)[C@H](O)[C@@H](O)[C@@H]1O (some centres not stated),Potency,[1],inactive
same,Potency,[2],inactive
CCN1CCN(Cc2ccc(C(=O)Nc3ccc(C)c(Oc4ccc5c(c4)CC(=O)N5)c3)cc2C(F)(F)F)CC1,Potency,[1],5.8 µM (active)
same,Potency,[2],8.2 µM (active)
N#C/C(=C\c1ccc(O)c(O)c1)C(=O)NCCCc1ccccc1,Potency,[1],8.2 µM (active)
same,Potency,[2],8.2 µM (active)
C[C@H]1CC[C@@]2(OC1)O[C@H]1CC3C4CC[C@H]5C[C@@H](O)[C@H](O)C[C@]5(C)C4=CC(=O)[C@]3(C)[C@H]1[C@@H]2C (some centres not stated),Potency,[1],inactive
same,Potency,[2],inactive
C(#Cc1nc2ncccc2nc1OCCN1CCCC1)c1ccccc1,Potency,[1],0.651 µM (active)
same,Potency,[2],1.03 µM (active)
COc1nc2ccc(Br)cc2cc1[C@@H](c1ccccc1)[C@@](O)(CCN(C)C)c1cccc2ccccc12,Potency,[1],6.51 µM (active)
same,Potency,[2],9.2 µM (active)
Nc1nc2c(nc(Sc3ccc(Cl)cc3)n2[C@@H]2O[C@@H]3COP(=O)(O)O[C@H]3[C@H]2O)c(=O)[nH]1,Potency,[1],inactive
same,Potency,[2],inactive
CCCCCc1ccc(/C=C/[C@H](O)[C@@H](CO)NC)cc1,Potency,[1],11.6 µM (active)
same,Potency,[2],20.6 µM (active)
CC(C)(C(=O)NCC(F)(F)C(F)(F)F)C(=O)NC1C(=O)Nc2ccccc2-c2ccccc21 (configuration not stated),Potency,[1],14.6 µM (active)
same,Potency,[2],13 µM (active)
COc1c(C)c(OCC(O)C(C)(C)O)cc2c1COC2=O (configuration not stated),Potency,[1],inactive
same,Potency,[2],inactive
C=CC(C)(CCC=C(C)C)O[C@@H]1O[C@H](CO)[C@@H](O)[C@H](O)[C@H]1O (some centres not stated),Potency,[1],inactive
same,Potency,[2],inactive
COc1c2ccoc2cc2oc(CO[C@@H]3O[C@H](CO)[C@@H](O)[C@H](O)[C@H]3O)cc(=O)c12,Potency,[1],inactive
same,Potency,[2],inactive
C=C(C(=O)O)C1CC2=C(C)C(=O)CC2C(C)CC1O (configuration not stated),Potency,[1],4.61 µM (active)
same,Potency,[2],3.66 µM (active)
C[C@H]1CC[C@@H]2N(C1)C[C@@H]1[C@H]([C@@H](O)[C@H](O)[C@]3(O)[C@H]1C[C@@]14OC5(O)[C@@H](C[C@@H](O)[C@@H]31)[C@]4(C)CC[C@@H]5O)[C@]2(C)O,Potency,[1],inactive
same,Potency,[2],inactive
C[C@@H]1CC[C@]2(C(=O)O)CC[C@]3(C(=O)O)C(=CCC4[C@@]5(C)CC[C@H](O[C@@H]6O[C@@H](C)[C@H](O[C@@H]7O[C@H](CO)[C@@H](O)[C@H](O)[C@H]7O)[C@@H](O)[C@H]6O)C(C)(C)C5CC[C@]43C)C2[C@H]1C (some centres not stated),Potency,[1],inactive
same,Potency,[2],inactive
CNC(=O)[C@@H](c1ccccc1)N1CCc2cc(OC)c(OC)cc2[C@@H]1CCc1ccc(C(F)(F)F)cc1,Potency,[1],20.6 µM (active)
same,Potency,[2],20.6 µM (active)
COC1CC(O[C@H]2CC[C@@]3(C)C(CCC4C3[C@H](OC(C)=O)[C@@H](OC(=O)/C=C/c3ccccc3)[C@]3(C)C(C(C)=O)CC[C@]43O)C2)OC(C)C1OC1CC(OC)C(OC2CC(OC)C(OC3OC(C)C(OC4OC(CO)C(O)C(O)C4O)C(OC)C3O)C(C)O2)C(C)O1 (some centres not stated),viability (% of control),[1],48.3% [at 9.25 µM]
same,"viability, % of control",[2],45.7% [at 9.25 µM]
OC[C@H]1O[C@@H](OCc2ccccc2)[C@H](O[C@@H]2OC[C@@H](O)[C@H](O)[C@H]2O)[C@@H](O)[C@@H]1O,Potency,[1],inactive
same,Potency,[2],inactive
CCn1c(-c2nonc2N)nc2c(C#CC(C)(C)O)ncc(OCC3CCCNC3)c21 (configuration not stated),Potency,[1],13 µM (active)
same,Potency,[2],8.2 µM (active)
Nc1ncnc2c1nc(Cl)n2C1OC2COP(=O)(O)OC2C1O (configuration not stated),Potency,[1],0.517 µM (active)
same,Potency,[2],0.461 µM (active)
NC(=O)c1noc([C@H](CCCC2CCCCC2)CC(=O)NO)n1,Potency,[1],8.2 µM (active)
same,Potency,[2],4.17 µM (active)
same,Potency,[3],16.6 µM (active)
same,Potency,[4],23.5 µM (active)
same,Potency,[5],18.7 µM (active)
same,Potency,[6],23.5 µM (active)
same,Potency,[7],18.7 µM (active)
same,Potency,[8],18.7 µM (active)
same,Potency,[9],18.7 µM (active)
same,Potency,[10],16.6 µM (active)
same,Potency,[11],18.7 µM (active)
CC(O)/C=C/C1C(C)C(O[C@@H]2O[C@H](CO)[C@@H](O)[C@H](O)[C@H]2O)C(O)CC1(C)C (some centres not stated),Potency,[1],inactive
same,Potency,[2],inactive
CN[C@H]1CCN(C(=O)c2ccc(Nc3ncc(F)c(-c4cnc(C)n4C(C)C)n3)cc2)C1,Potency,[1],0.058 µM (active)
same,Potency,[2],0.0517 µM (active)
CC1=C(COC2OC(CO)C(O)C(O)C2O)C(C(CO)C(=O)O)CC1 (configuration not stated),Potency,[1],inactive
same,Potency,[2],inactive
CN(Cc1cccs1)c1ncnc2ccc(-c3ccc4c(c3)OCO4)cc12,Potency,[1],11.6 µM (active)
same,Potency,[2],11.6 µM (active)
CN1CCN(c2cccc(Nc3nc4c(-c5ccc(S(C)(=O)=O)cc5)cccn4n3)c2)CC1,Potency,[1],146 nM (active) and 132 nM (active)
same,Potency,[2],130 nM (active) and 296 nM (active)
same,Potency,[3],inactive
